Sampled rows, rich in hits. Any-hit rate of the full collection: about 7.2%.
Efflux pump inh: blocks antifungal efflux pumps in multiplex yeast assay; inhibition, % at 10 µM; 0.44% of 330,000 active; AID 485275; S. cerevisiae Candida pump triplex, Nile Red efflux;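 active means plate passing quality check with inhibition over a set limit, or well fluorescence over plate mean plus 4 SD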;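 further: Nile Red retained in pooled yeast measured as flow cytometry median fluorescence; 0% = buffer negative control and 100% = Enniatin B positive control; higher means more Nile Red kept so more efflux inhibition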
VLA-4 inh: inhibition in a human VLA-4 binding assay; P13612; VLA-4 expressing cells, ligand binding flow cytometry; inhibition, % (about 7 µM as worked out from the volumes in the protocol); 0.2% of 330,000 active; AID 2557; in the data active means inhibition above about 50%
A1 inh: inhibitors of the anti-apoptotic protein A1, read as caspase activation. MEF A1-2A-BIM cells, Caspase-Glo 3/7 luminescence, 3 h; percent of clofoctol response, vehicle zero. caspase activation, % (no concentration beside the values). 0.066% of 330,000 active. AID 2462;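 active means over half of replicate activation scores above 10%, or exactly half above 10 with the replicate mean above 10; inconclusive means replicate mean below 10 yet half the replicates above 10; inactive means over half of replicates below 10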
ALR inh: human ALR oxidase inhibition via reduced H2O2; purified ALR, DTT oxidation, H2O2 HRP-luminol luminescence; inhibition, % (concentration not given with the values); 3.8% of 290,000 active;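 active means mean replicate inhibition above about 79%, with every replicate also reaching it, limit read from the data; inconclusive means only one of the two criteria met; inactive means mean below limit and not every replicate reaching it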
Target sequence (P55789 whole entry, looked up): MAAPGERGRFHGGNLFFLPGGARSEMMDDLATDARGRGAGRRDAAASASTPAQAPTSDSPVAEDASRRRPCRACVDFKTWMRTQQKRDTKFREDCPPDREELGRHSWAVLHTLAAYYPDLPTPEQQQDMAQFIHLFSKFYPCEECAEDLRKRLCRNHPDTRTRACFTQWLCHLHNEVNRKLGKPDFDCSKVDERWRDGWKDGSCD
SUMO Mot1 rescue: SUMOylation pathway inhibition by Mot1-301 growth rescue; S. cerevisiae Mot1-301 growth rescue, ATP luminescence, 38.5C; percent above DMSO median, 100 means doubled; growth rescue, % at 18.8 µM; 1% of 320,000 active; AID 2716;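 active means every valid replicate shows activation above 250% relative to neutral control wells; inactive means the rest, any valid replicate at or below 250%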;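 further: OY570 slx delta 5 strain wells were the positive control but not used for scaling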
AHR activator: human AHR activation; P35869; AHR-responsive luciferase reporter cells, luminescence; activation, % at 5 µM; 2.5% of 320,000 active; AID 2796; in the data active means activation above about 47%;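 further: 0% = vehicle wells and 100% = reference agonist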
* = called active by the depositor.

`CCCCCOc1ccc(NC(=O)C2OC3OC(C)(C)OC3C3OC(C)(C)OC23)cc1` (stereo not given) gave Efflux pump inh 0.0, VLA-4 inh 0.6, A1 inh 0.7, ALR inh -4.2, SUMO Mot1 rescue -2.9 and AHR activator 0.5.
Screening Oc1ccc(C2C(c3ccccc3)=NN=C(c3ccccc3F)N2O)c(O)c1 (stereo not given) returned Efflux pump inh 0.0, VLA-4 inh 7.3, A1 inh -0.2, ALR inh 28.2, SUMO Mot1 rescue -13.6 and AHR activator 8.2.
Cc1ccc(-n2cccc2/C=C2/C(=N)N3C(=NC2=O)SN=C3S(C)(=O)=O)cc1 was read as Efflux pump inh 0.1, VLA-4 inh 0.2, A1 inh 0.5, ALR inh 97.8*, SUMO Mot1 rescue 52.0 and AHR activator 8.8.
For CCN(CC(=O)Nc1c(F)cccc1F)C(=O)Cc1ccc2c(c1)CCC2 the results were Efflux pump inh 0.0, VLA-4 inh 2.3, A1 inh 1.8, ALR inh 26.0, SUMO Mot1 rescue -1.4 and AHR activator 11.3.
`Cc1cc(C(C)(C)C)nc2[nH]n(-c3ccccc3)c(=O)c12` gave Efflux pump inh 0.3, VLA-4 inh 3.4, A1 inh -2.3, ALR inh 96.3*, SUMO Mot1 rescue -11.2 and AHR activator 13.2.
COc1ccc(/C=N/NC(=O)C(C)n2cnc3ccccc3c2=O)cc1OC (stereo not given) was read as Efflux pump inh 0.1, VLA-4 inh 6.3, A1 inh -0.6, ALR inh -6.8, SUMO Mot1 rescue -14.8 and AHR activator 16.6.
Clc1ccc(-c2nc3nc4ccccc4nc3n2Cc2ccco2)cc1 was read as Efflux pump inh 0.2, VLA-4 inh 1.6, A1 inh -1.9, ALR inh 10.7, SUMO Mot1 rescue 226.1 and AHR activator 52.6*.
Screening Cc1cc(=O)[nH]c(SCC(=O)Nc2ccccc2C#N)c1C#N returned Efflux pump inh 0.1, VLA-4 inh 10.3, A1 inh 0.1, ALR inh -2.5, SUMO Mot1 rescue -10.3 and AHR activator 2.9.
`Cc1ccc(NC(=O)CSCC#N)cc1Cl` gave Efflux pump inh -0.3, VLA-4 inh 3.9, A1 inh 0.7, ALR inh 98.9*, SUMO Mot1 rescue 4.4 and AHR activator 8.7.
For O=C(CSc1cccc[n+]1[O-])N1CCCCCC1 the results were Efflux pump inh 0.1, VLA-4 inh 7.2, A1 inh 0.1, ALR inh -1.0, SUMO Mot1 rescue -0.5 and AHR activator -1.0.
COc1ccccc1CNC(=O)CCc1nnc2ccc(NCCCN3CCCC3=O)nn12 was read as Efflux pump inh -0.1, VLA-4 inh -8.3, A1 inh 0.5, ALR inh -3.1, SUMO Mot1 rescue 2.8 and AHR activator -0.3.
Screening O=C1CCCCC/C1=N/Nc1ccc(OCc2ccccc2)cc1 returned Efflux pump inh -0.2, VLA-4 inh 5.6, A1 inh -1.4, ALR inh 99.1*, SUMO Mot1 rescue 167.6 and AHR activator 5.0.
`Cc1ccc(/C=C2\SC(N3CCCCC3)=NC2=O)cc1` gave Efflux pump inh -0.1, VLA-4 inh 4.9, A1 inh 1.2, ALR inh -2.8, SUMO Mot1 rescue -2.4 and AHR activator 71.2*.
`O=C(CSc1ccccn1)N/N=C/c1c[nH]c2ccccc12` gave Efflux pump inh 0.0, VLA-4 inh 0.2, A1 inh 1.7, ALR inh -6.6, SUMO Mot1 rescue -24.4 and AHR activator 26.7.
For O=C(CSc1ccccc1)Nc1ccc(N2CCN(c3ccccc3)CC2)c(F)c1 the results were Efflux pump inh 0.4, VLA-4 inh 5.5, A1 inh 0.7, ALR inh 99.7*, SUMO Mot1 rescue -17.3 and AHR activator -1.5.
COc1cccc2sc(Nc3nnc(-c4ccc(F)cc4)o3)nc12 was read as Efflux pump inh 0.0, VLA-4 inh 12.9, A1 inh -4.6, ALR inh 34.3, SUMO Mot1 rescue -1.6 and AHR activator 65.6*.
O=C(NCCN1CCCC1=O)C1CCC(=O)N(CCc2ccc(Cl)cc2)C1 (stereo not given) was read as Efflux pump inh 0.0, VLA-4 inh 10.0, A1 inh -0.3, ALR inh -6.6, SUMO Mot1 rescue 84.6 and AHR activator 4.4.
Screening O=C(NCc1ccco1)C1CCCN(S(=O)(=O)c2cccc3cccnc23)C1 (stereo not given) returned Efflux pump inh 0.2, VLA-4 inh 8.8, A1 inh 0.0, ALR inh 28.4, SUMO Mot1 rescue 15.8 and AHR activator 3.6.
Screening Cn1ccnc1/C(=N\NC(=O)c1ccccc1)c1cccc([N+](=O)[O-])c1 returned Efflux pump inh 0.0, VLA-4 inh 7.8, A1 inh 0.3, ALR inh 95.5*, SUMO Mot1 rescue 7.8 and AHR activator 3.9.
O=C(CCN1C(=O)/C(=C/c2ccccc2Cl)SC1=S)Nc1ccccc1C(=O)O was read as Efflux pump inh 0.1, VLA-4 inh 17.2, A1 inh -3.0, ALR inh 98.3*, SUMO Mot1 rescue 2.6 and AHR activator -0.5.
`O=C(NC1CCCC1)C1CC(=O)N(c2ccccc2)C1` (stereo not given) gave Efflux pump inh 0.1, VLA-4 inh 6.4, A1 inh 0.4, ALR inh -7.7, SUMO Mot1 rescue 356.3* and AHR activator -1.2.
Screening COc1ccc(NC2CCCCC2NS(=O)(=O)c2ccc(C)cc2)cc1 (stereo not given) returned Efflux pump inh 0.1, VLA-4 inh 24.4, A1 inh -0.1, ALR inh 87.3*, SUMO Mot1 rescue 10.4 and AHR activator 2.8.
For CCOc1ccc2[nH]cc(-c3csc(N)n3)c2c1 the results were Efflux pump inh 0.0, VLA-4 inh 0.0, A1 inh 1.3, ALR inh 2.8 and SUMO Mot1 rescue -9.9.
Screening COc1ccc(Nc2nc(-c3c[nH]c4ccccc34)cs2)cc1 returned Efflux pump inh -0.2, VLA-4 inh -9.9, A1 inh -1.0, ALR inh -0.7, SUMO Mot1 rescue 155.7 and AHR activator 75.9*.
For Cc1oc(-c2ccccc2F)nc1CS(=O)CC(=O)NCc1ccccc1 (stereo not given) the results were Efflux pump inh 0.0, VLA-4 inh 23.6, A1 inh -1.1, ALR inh 97.1*, SUMO Mot1 rescue -15.5 and AHR activator 5.4.
Screening Cn1c(=O)[nH]c(=O)c2c1nc(Br)n2C/C=N/Nc1ccccc1 returned Efflux pump inh -0.1, VLA-4 inh -1.3, A1 inh -0.5, ALR inh 100.3*, SUMO Mot1 rescue 234.0 and AHR activator 5.6.
Screening CCNc1nc(OCCNS(=O)(=O)c2cc(C)ccc2C)nc(N(C)C)n1 returned Efflux pump inh 0.0, VLA-4 inh 7.4, A1 inh 0.2, ALR inh -0.9, SUMO Mot1 rescue 140.0 and AHR activator 2.2.
